# Assay outcomes deposited in PubChem by National Center for Advancing Translational Sciences (NCATS).
# SARS PLpro yeast: qHTS of Yeast-based Assay for SARS-CoV PLP | Potency, µM (titrated, usually from 32.9 µM), without a hit: at the highest dose activity, positive = growth rescue, most hits filed as activators | S. cerevisiae expressing SARS-CoV PLpro, growth rescue | 330,000 tested, 0.19% active; note: potency is the fitted concentration of half-maximal effect; 0% is about no effect; nearly all actives have a fitted effect of over 55% in size
# CHX counter: Cycloheximide Counterscreen for Small Molecule Inhibitors of Shiga Toxin; cell reporter, cycloheximide protein synthesis inhibition counterscreen; max response, %; 300,000 tested, 12% active; in the data active = max response mostly above about 13%, no sharp cut-off; inactive = mostly below about 14%; note: read at 38.3 µM for the half of the compounds with a filed dose; 0% is about no effect
# NS1 function inh: qHTS Assay for Inhibitors of Influenza NS1 Protein Function; Potency, µM (top dose mostly 46.1 µM), without a hit: top-dose activity, positive = more growth; AID 2326, 2010; 270,000 tested, 0.4% active; note: potency is the fitted concentration of half-maximal effect; actives are rising curves; nearly all actives have a fitted effect of over 50% in size
#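 In this qHTS, NS1 from influenza A is expressed in budding yeast, where it slows growth. Cells are switched from glucose to 2% galactose medium (pH 6.0, -URA), treated with compound, and growth recovery is read at OD600.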
# Shiga toxin inh: A qHTS for Small Molecule Inhibitors of Shiga Toxin; Vero cells, Shiga toxin protein synthesis inhibition reporter; inhibition, % at 38.7 µM; 290,000 tested, 9.2% active; AID 2315, 2010; in the data active = inhibition mostly above about 28%, no sharp cut-off; inactive = mostly below about 43%; note: 0% is about no effect
# * marks the source's active call; other numbers are inactive results; ? = inconclusive; . = not tested or not shown; + = active, no number; [ ] = remark or other dose. An excerpt weighted towards active compounds, which were near 12% of everything screened. Unless noted, calls come from the whole dose curve.
SMILES,SARS PLpro yeast,CHX counter,NS1 function inh,Shiga toxin inh
CCN1CCN(C(=O)/C(C#N)=C/c2ccc(OC(F)F)cc2)CC1,-2.3%,-5.4,.,-9.1
CSc1cccc(NC(=O)COc2ccccc2)c1,-6.1%,40.1*,-55.6%,61.0
Clc1cnc(N/N=C/c2ccco2)c(Cl)c1,-51.5%,57.2*,-18.3%,94.5*
COC(=O)COc1cccc(NC(=O)COc2ccccc2)c1,-18.3%,0.7,-15.9%,0.4
CCOC(=O)c1csc(NC(=O)c2cc3ccccc3o2)n1,-1.3%,55.2*,-5.1%,74.8*
COc1ccc(CSc2nnc(N)s2)cc1F,-4.4%,43.0*,-9.9%,86.0*
O=C(NCc1ccco1)c1cccn2c(=O)c3cc4ccccc4cc3nc12,-3.6%,29.0*,8.3%,5.6
Cc1ccc(OCc2ccc(C(=O)NN)o2)c([N+](=O)[O-])c1,-1.1%,36.9*,10.2%,35.9
C=CCc1ccccc1OCCSc1nc2ccc([N+](=O)[O-])cc2s1,-2.1%,-1.6,-10.2%,1.3
O=C(NC1CC1)C1CCN(C2CCN(C(=O)CC3=CCCCC3)CC2)CC1,0.9%,-2.2,0.3%,-4.8
COC(=O)c1c(C)[nH]c(/C=N/Nc2ccccc2)c1C,0.6%,20.5*,0.8%,60.5
Cc1cccc(C(=O)CC(=O)c2cc(Cl)ccc2O)c1,-18.7%,27.4*,-183.2%,49.9*
Nc1ncnc2nc(SCCN3CCCCC3)[nH]c12,22.1%,-2.7,-6.7%,-5.5
Cc1ccc(S(=O)(=O)Nc2cccc(-c3ccc(N4CCCCCC4)nn3)c2)c(C)c1,-1.9%,42.4*,13.3%,87.7*
Cc1ccc(S(=O)(=O)N2CCOCC2)cc1C(=O)NCCN1C(=O)S/C(=C\c2ccccc2Cl)C1=O,-7.0%,-2.7,?,16.5
Cc1ccc(NS(=O)(=O)Cc2ccccc2)cc1Cl,-4.0%,-0.6,-30.9%,-4.3
CCOC(=O)c1sc(NC(=O)/C=C/c2c(F)cccc2Cl)nc1C,13.6%,40.5*,5.2%,-7.2
Cc1ccc(-c2nc(-c3ccncc3)no2)c(Cl)c1,1.5%,34.8*,-35.1%,.
COc1cccc(NC(=O)NCc2ccccc2F)c1,0.0%,40.1*,-2.7%,97.0*
COc1ccccc1NC(=O)CS(=O)(=O)c1cn(CC(=O)N2CCCC2)c2ccccc12,0.5%,2.5,12.2%,10.5
O=C(OCc1cc(=O)n2c(n1)sc1ccccc12)c1ccc(O)cc1,-5.5%,35.8*,0.0%,26.8
Cc1cc(C(=O)NNC(=O)c2ccc(Cl)cc2)c2ccccc2n1,0.9%,.,.,.
O=C(c1cc(COc2ccc(F)cc2F)on1)N1CC2C[C@@H]3CC1C[C@H](C2)C3,-1.1%,43.2*,-28.4%,115.2*
O=C(/C(=C(/[O-])c1ccccc1)[n+]1ccccc1)c1ccc([N+](=O)[O-])cc1,7.4%,4.8,-11.2%,0.4
COc1ccc(/C=N/Nc2nc(-c3ccc(C)cc3)c(NC(C)=O)s2)cc1OC,1.2%,33.6*,?,54.9*
SMILES,SARS PLpro yeast,CHX counter,NS1 function inh,Shiga toxin inh
CCCC(=O)N1N=C(c2ccccc2)CC1c1cn(C)c2ccccc12 (stereo not drawn),-41.4%,27.0*,-24.7%,42.0
Cc1cc(C)n(CCOC(=O)c2sc3ccccc3c2Cl)n1,-4.8%,18.4*,-103.7%,51.5
CC1CCCCC1NC(=O)Cn1cc([N+](=O)[O-])ccc1=O (stereo not drawn),5.1%,.,.,.
Cc1ccc(SCC(=O)NC(C)(C)C)cc1,.,28.3*,-0.7%,133.0*
O=C(CSc1nnc(-c2ccco2)o1)c1ccc[nH]1,-1.0%,50.1*,.,110.3*
O=C(C[N+]12CCC(CC1)C(CO)C2)c1ccc(Br)cc1 (stereo not drawn),-0.7%,7.3*,-2.0%,26.8
CCn1c(C)cc(/C=C2/SC(=S)NC2=O)c1C,-9.6%,20.8,-11.3%,29.9
CCCOc1cccc(-c2cc(C(=O)NNC(=S)NCC)c3ccccc3n2)c1,7.2%,25.0*,-35.3%,87.3*
CCSc1nc2c(c(=O)[nH]1)C(c1cccs1)C(C(=O)OC)=C(C)N2 (stereo not drawn),23.1%,-5.0,20.4%,-12.3
O=S(=O)(c1ccc(Cl)c(NC(=S)N/N=C/c2c(F)cccc2F)c1)N1CCOCC1,23.7%,-0.6,-1.7%,-24.9
NS(=O)(=O)c1ccc(CCNC(=O)c2ccc(-c3ccccc3)cc2)cc1,2.8%,5.1,?,.
O=C(Nc1ccc(-c2noc(COc3ccccc3Cl)n2)cc1)c1ccco1,-12.1%,41.5*,-15.5%,+
COc1cc(CC(=O)Nc2ccc3nc(C)sc3c2)cc(OC)c1OC,?,8.5,-9.0%,-3.0
CCN1C(=O)/C(=C/N2CCc3ccccc32)SC1=S,-1.9%,15.8*,-10.9%,68.9*
CCSc1nnc(NC(=O)c2cc(C)on2)s1,-31.4%,9.1,-93.0%,23.2
O=C(CSc1ncnc2sc3c(c12)CCCCC3)NCc1ccco1,-11.8%,63.1*,-7.5%,103.4*
CC(=C1C(=O)c2ccccc2C1=O)N1CCN(c2ccc(F)cc2)CC1,0.5%,13.7*,-3.3%,32.6*
Cc1ccc(NC(=O)c2ccc([N+](=O)[O-])o2)cc1C,-33.0%,41.3*,.,107.9*
CNC(=S)Nc1ccc(N2CCCC2)c(S(=O)(=O)Nc2ccc(OC)cc2)c1,-5.4%,.,.,.
O=C(O)CC1CCCc2ccccc2C1O (stereo not drawn),.,.,-1.4%,.
O=C(CSc1nnnn1C1CCCC1)Nc1ccccc1N1CCOCC1,-0.3%,-2.3,-8.7%,21.0
O=C(NCCOc1ccccc1)c1cncc(Br)c1,-5.1%,44.9*,-6.6%,78.4*
COc1cccc(C(=O)NCC(=O)N2CCC(C)CC2)c1,2.4%,24.7*,-11.4%,34.9
CCOc1ccccc1N(CC(=O)Nc1ccccc1)S(=O)(=O)c1ccccc1,8.4%,-2.1,-2.0%,-1.2
COc1cccc(C(=O)/C=C/Nc2cccc(O)c2)c1,-10.8%,-1.1,-70.3%,-10.3
SMILES,SARS PLpro yeast,CHX counter,NS1 function inh,Shiga toxin inh
CCC(=O)N1CCc2cc(Br)cc(S(=O)(=O)Nc3c(C)n(C)n(-c4ccccc4)c3=O)c21,-0.2%,-2.6,.,26.7
COC(=O)COc1ccc(NC(=O)C2CCCO2)cc1 (stereo not drawn),-1.2%,6.1,-0.9%,15.9
CCc1nc(CNC(=O)C2CCC(=O)N(CCc3ccc(OC)cc3)C2)cs1 (stereo not drawn),6.6%,-3.9,-0.2%,-34.0
CSCC(=O)Nc1nc(-c2ccc3c(c2)OCCO3)cs1,-4.0%,51.2*,.,119.0*
O=C(Nc1ccc(Cl)c(Cl)c1)NC1CCS(=O)(=O)C1 (stereo not drawn),0.4%,2.7,4.4%,-12.2
CCC(C)NC(=O)CN(c1ccc(Cl)c(Cl)c1)S(C)(=O)=O (stereo not drawn),0.6%,-2.3,9.8%,9.0
COc1cccc(C(=O)Nc2cc3c(cc2C(C)=O)OCCO3)c1,6.8%,-1.8,0.8%,7.4
COc1ccc2oc(=O)c(C(=O)n3ccc(C)n3)cc2c1,10.7%,2.0,-86.6%,-14.2
CN1CCc2c(sc(NC(=O)c3cc(Cl)sc3Cl)c2C(N)=O)C1,1.8%,25.4*,-23.5%,30.2*
CS(=O)(=O)Nc1nc2ccccc2[nH]1,0.4%,4.4,5.4%,-2.8
Cc1ccc(-c2nc(SCC(=O)N(C)c3c(N)n(Cc4ccccc4)c(=O)[nH]c3=O)n[nH]2)cc1,11.3%,-5.0,-3.4%,-2.0
